Hit rate of the full screen: of about 340,000 compounds, about 2,100 (0.62%) were called active.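 How the source made its calls: active means first-screen hits whose inhibition reached a set limit at any dose in the follow-up dose series; inconclusive means inhibition above the set first-screen limit but never retested; inactive means the rest.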 These entries were drawn from the full list. Potency and affinity values are given separately.

This assay deals with Rac GTPase-activating protein 1 (Homo sapiens) (UniProt Q9H0H5). The experiment in a line: blockers of MgcRacGAP-driven Rac1 GTP hydrolysis – biochemical, ADP Hunter fluorescence, primary and confirmatory, confirmation (AID 624330).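 Further: fluorescence reports GDP produced by GAP-driven GTP hydrolysis.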 The note with it: MgcRacGAP-stimulated Rac1 GTP hydrolysis, at 30 µM, hits give high values, GST-tagged Rac1 F28L mutant substrate.
Sequence of Rac GTPase-activating protein 1 (Homo sapiens) (Q9H0H5 whole entry, looked up): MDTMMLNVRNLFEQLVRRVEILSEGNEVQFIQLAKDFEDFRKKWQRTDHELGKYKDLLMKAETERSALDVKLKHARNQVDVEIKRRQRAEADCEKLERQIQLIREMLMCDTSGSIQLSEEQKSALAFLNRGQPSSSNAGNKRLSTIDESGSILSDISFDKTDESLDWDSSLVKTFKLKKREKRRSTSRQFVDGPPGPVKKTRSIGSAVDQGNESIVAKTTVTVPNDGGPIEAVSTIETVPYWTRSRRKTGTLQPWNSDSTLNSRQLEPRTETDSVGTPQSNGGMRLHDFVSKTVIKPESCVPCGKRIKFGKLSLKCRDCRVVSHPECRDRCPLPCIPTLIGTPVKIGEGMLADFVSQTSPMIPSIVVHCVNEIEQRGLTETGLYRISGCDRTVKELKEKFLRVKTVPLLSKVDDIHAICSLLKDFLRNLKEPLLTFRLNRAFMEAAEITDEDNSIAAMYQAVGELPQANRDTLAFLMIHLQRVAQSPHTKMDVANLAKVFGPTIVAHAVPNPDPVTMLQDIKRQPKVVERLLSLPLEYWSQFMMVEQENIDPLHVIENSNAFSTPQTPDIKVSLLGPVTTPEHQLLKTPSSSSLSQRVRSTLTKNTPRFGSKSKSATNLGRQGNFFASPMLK
The inhibition is the drop in the measured response relative to a control, in per cent. Consider `Nn1c(SCC(=O)NCCC2=CCCCC2)nnc1C(F)(F)F`, for which the inhibition is 9.95% (inactive). The result for `Cc1cccc(NC(=O)CSc2nnc(C)n2Cc2ccccc2)c1` reads -8.45% (inactive); that for `O=C(NCCc1nc(-c2ccccc2)cs1)c1ccc(Br)cc1`, -0.49% (inactive). The result for `CC(=O)N(Nc1ccccc1)c1ccccc1` reads -0.89% (inactive); that for `COc1ccc(C=C2C=C(C(C)(C)C)C(=O)C(C(C)(C)C)=C2)cc1OC`, 15.6% (inactive); that for `CC(=O)OCCCN1c2ccccc2Nc2nnc(-c3ccccc3)cc21`, 6.92% (inactive). In the case of `CCCCc1ccc(NC(=O)c2ccc(N(C)S(C)(=O)=O)cc2)cc1`, the inhibition is -2.51% (inactive).

Consider `CCN(CC)CCNc1ccc(Cl)cc1[N+](=O)[O-]`, for which the inhibition is 4.03% (inactive). Regarding `CCN(CC)CCNc1cccc2sc3ccccc3c(=O)c12`, the inhibition was 19.4% (inactive).

In the case of `C#CCOCCOCCOCCNc1nc(N2CCN(C(=O)[C@H]([C@@H](C)CC)n3cc(CCCN=C(N)N)nn3)CC2)nc(N2CCN(C(=O)[C@H](CCCCN)n3cc(CCC(=O)O)nn3)CC2)n1`, the inhibition is -4.54% (inactive).

On to `CCOc1ccc(CNc2ccc(N3CCN(Cc4ccccc4)CC3)cc2)cc1`, for which the inhibition was 30.8% (inactive). As for `O=C(CCS(=O)(=O)c1ccc(F)cc1)Nc1ccc(N2CCN(Cc3ccccc3)CC2)cc1`, the inhibition was 3.53% (inactive).

As to `O=C(CN1CCN(Cc2ccc(F)cc2)CC1)NCc1ccccc1`, the inhibition was 9.4% (inactive). As for `CC(=O)Nc1ccc(N2CCN(Cc3ccccc3)CC2)cc1`, the inhibition was 11.2% (inactive). Regarding `Cc1ccc(NC(=O)c2ccccc2Cl)cc1-n1cnnn1`, the inhibition was 3.88% (inactive). For `CCOc1ccc(S(=O)(=O)NN2Cc3ccccc3C2=N)cc1`, the inhibition is 7.55% (inactive). For `COc1ccc(OC)c(S(=O)(=O)N(C)CC(=O)N2CCN(c3ccc(F)cc3)CC2)c1`, the inhibition was 5.44% (inactive). The result for `Cc1cc(C(=O)NC2CCCC2)on1` reads 2.61% (inactive); that for `COc1ccc2c(c1)C(=NNC(=O)c1ccccn1)c1cc(OC)ccc1-2`, 12.9% (inactive). As for `CCOc1ccc2c(c1)C(=NNC(=O)c1ccccn1)c1cc(OCC)ccc1-2`, the inhibition is -24.9% (inactive). The result for `Cc1cc(C)n(C(=O)CNc2cccc(Cl)c2C)n1` reads 5.52% (inactive); that for `Cc1ccc(NC2(C#N)CCCC2)cc1`, 4.1% (inactive); that for `N#CC1(Nc2ccc(Br)cc2)CCCC1`, 2.57% (inactive). Turning to `COc1ccc(C(CNC(=O)c2ccc(S(=O)(=O)N(C)C)cc2)N2CCCC2)cc1` (configuration not stated), the inhibition was -5.33% (inactive).

`N#CC1(NC(=O)CSc2nnc3n2CCCCC3)CCCCC1`: the inhibition was 4.53% (inactive).

Turning to `CC(NC(=O)COC(=O)c1ccc(S(=O)(=O)N2CCOCC2)cc1)c1ccccc1` (configuration not stated), the inhibition was -3.85% (inactive). The figure for `Cc1c(NC(=O)Cc2cccs2)cccc1[N+](=O)[O-]` is 6.13% (inactive); for `CC(C)c1ccc(/C=N/Nc2cc(N3CCOCC3)nc(N3CCOCC3)n2)cc1` it is 2.24% (inactive). The figure for `Oc1ccccc1/C=N/Nc1cc(N2CCCC2)nc(N2CCCC2)n1` is -4.19% (inactive); for `Oc1ccc(/C=N/Nc2cc(N3CCCC3)nc(N3CCCC3)n2)cc1O` it is 23.7% (inactive); for `Oc1ccc(/C=N/Nc2cc(N3CCCC3)nc(N3CCCC3)n2)cc1` it is 7.45% (inactive). With `Cc1cccc(/C=N/Nc2cc(N3CCOCC3)nc(N3CCOCC3)n2)c1`, the inhibition was -20.8% (inactive). The result for `Oc1cccc(/C=N/Nc2cc(N3CCOCC3)nc(N3CCOCC3)n2)c1` reads 18.3% (inactive); that for `O=C(Cn1c(-c2ccccc2)noc1=O)N1CCC(Cc2ccccc2)CC1`, 5.27% (inactive); that for `O=C(CNCc1ccccc1)Nc1cccc(Cl)c1Cl`, 27.2% (inactive).

For `CCCCCN(C(=O)CCC(=O)OCC(=O)c1c(C)cc(C)cc1C)c1c(N)n(CCCC)c(=O)[nH]c1=O`, the inhibition is 3.32% (inactive). The figure for `CCN(C(=O)c1c(N)cnn1C)c1ccccc1` is -2.97% (inactive). The figure for `COc1ccc(N2CCN(C(=O)COC(=O)c3cccc(S(=O)(=O)Nc4cccc(C)c4)c3)CC2)cc1` is 5.68% (inactive); for `CCOC(=O)c1oc2cc(C)cc(C)c2c1C` it is 4.4% (inactive). With `CCOC(=O)c1oc2cccc(O)c2c1C`, the inhibition was 5.83% (inactive). The result for `Cc1ccc(-n2ncc3c2CC(C)(C)CC3NC(=O)c2c(C)noc2C)cc1` (configuration not stated) reads 5.31% (inactive); that for `CC(=O)Nc1ccc(S(=O)(=O)Nc2cc(C)cn(Cc3ccccc3)c2=O)cc1`, 3.18% (inactive); that for `O=C(CN1CCN(S(=O)(=O)c2ccc(F)c(Cl)c2)CC1)N1CCc2ccccc2C1`, 2.62% (inactive). The figure for `O=C(CN1CCN(S(=O)(=O)c2ccc3ccccc3c2)CC1)N1CCc2ccccc2C1` is 10.7% (inactive); for `O=C(CN1CCN(S(=O)(=O)c2cc(C(F)(F)F)ccc2Cl)CC1)N1CCc2ccccc2C1` it is 9.9% (inactive); for `COc1ccc(S(=O)(=O)N2CCN(CC(=O)N3CCc4ccccc4C3)CC2)cc1OC` it is 7.25% (inactive).

For `Cc1cc(OCC(=O)NCC(c2ccc(F)cc2)N2CCOCC2)ccc1Cl` (configuration not stated), the inhibition was 3.16% (inactive).

In the case of `O=C(CCc1ccc(S(=O)(=O)N2CCOCC2)cc1)Oc1ccccc1`, the inhibition was 8.54% (inactive).

In the case of `O=C(CN1CCCCC1)Nc1c2c(nc3ccccc13)N(c1ccccc1)CC2`, the inhibition is 20.7% (inactive). In the case of `O=C(CN1CCCC1)Nc1c2c(nc3ccccc13)N(Cc1ccccc1)CC2`, the inhibition was 3.93% (inactive). The figure for `CN(C)c1cc(NC(=O)CN2CCOCC2)c2ccccc2n1` is 0.97% (inactive). The result for `CCCCc1nc2ccccc2c(NC(=O)CNC(C)(C)C)c1CCC` reads 20.5% (inactive). For the compound `CN1CCN(CC(=O)Nc2cc(N(C)C)nc3ccccc23)CC1`, the inhibition was 27.1% (inactive). For `CCCCc1nc2ccccc2c(NC(=O)CN2CCCC2)c1CCC`, the inhibition was 28.9% (inactive). The figure for `CCCn1c(=O)c(C(=O)NCC2CCCO2)c(O)c2ccccc21` (configuration not stated) is 5.01% (inactive). The figure for `O=C1c2ccccc2C(=O)N1CCCCNc1ccccc1` is -2.64% (inactive); for `COC(=O)c1sc2ncccc2c1OCc1ccc(Cl)cc1` it is 1.91% (inactive). The result for `N#C/C(=C\c1ccc2c(c1)OCCO2)C(=O)NC1CCCCC1` reads 4% (inactive). Consider `C=CCOC(=O)COc1ccc2c(C)c(C)c(=O)oc2c1C`, for which the inhibition is -6.38% (inactive). The result for `COCCNC(=O)c1cc2c(=O)[nH]c3ccccc3c2s1` reads 6.07% (inactive); that for `CCOc1ccc(/C=N/Nc2ccc(C(F)(F)F)cc2[N+](=O)[O-])cc1O`, 13.1% (inactive). The result for `O=C(CCc1nc2ccccc2c(=O)[nH]1)Nc1ccc(F)c([N+](=O)[O-])c1` reads 2.61% (inactive); that for `CCC1=Nc2cc(C(=O)O)ccc2Sc2ccc(Cl)cc21`, 6.46% (inactive); that for `Clc1ccc(C2=Nc3cc(Cl)ccc3OC2)cc1`, 12.9% (inactive). On to `CCOc1ccc2nc(SCC(=O)NCc3ccc(OC)cc3)[nH]c2c1`, for which the inhibition was 6.56% (inactive). As to `Cc1ccc2c(c1)N(C(=O)CCC(=O)N1CCN(c3ccccc3)CC1)CCO2`, the inhibition is 11.2% (inactive). The figure for `O=C(CNC(=O)C1COc2ccccc2O1)N/N=C\c1cccc(O)c1` (configuration not stated) is 3.96% (inactive); for `CCN(CC)c1ccc(/C=N/NC(=O)CNC(=O)C2COc3ccccc3O2)c(O)c1` (configuration not stated) it is 5% (inactive). The figure for `COc1ccc(/C=N\NC(=O)CNC(=O)C2COc3ccccc3O2)cc1[N+](=O)[O-]` (configuration not stated) is 5.39% (inactive); for `COc1ccc(/C=N/NC(=O)CNC(=O)C2COc3ccccc3O2)cc1OC` (configuration not stated) it is 6.43% (inactive). For the compound `CCOC(=O)N1CCN(C(=O)COC(=O)c2cc(C)ccc2C)CC1`, the inhibition was -2.55% (inactive). For the compound `CCOc1ccccc1NC(=O)CN(c1ccc(C)cc1)S(=O)(=O)c1c(C)n[nH]c1C`, the inhibition was 0.88% (inactive). On to `Cc1cc(C(=O)O)ccc1NCc1ccncc1`, for which the inhibition was 7.32% (inactive).

For the compound `COCCN(CC(=O)NC1CCCCC1)C(=O)CCCC(=O)Nc1ccccn1`, the inhibition was -5.13% (inactive). The figure for `COC(=O)c1ccc(C(=O)OC)c(NC(=S)N2CCCCC2C)c1` (configuration not stated) is 8.35% (inactive); for `O=C(CN1CCN(c2ccccc2)CC1)NC(=O)NCc1ccco1` it is 5.31% (inactive); for `O=C(CN1CCN(c2ccc(F)cc2)CC1)NC(=O)NCc1ccco1` it is -4.47% (inactive). For `Cc1ccc(NC(=O)NC(=O)CN2CCC(C(N)=O)CC2)c(C)c1`, the inhibition was -2.71% (inactive).

For `COc1ccc(N2CCN(CC(=O)Nc3ccc(C)cc3Br)CC2)cc1`, the inhibition was -18.4% (inactive).

In the case of `Cc1ccccc1NC(=O)c1ccccc1NC(=O)c1ccco1`, the inhibition was 4.69% (inactive). For `Cn1cccc1C(=O)OCc1ccc(F)cc1`, the inhibition is 5.26% (inactive).

`Cc1nc2ccccn2c1C(=O)N/N=C/c1ccc(F)cc1`: the inhibition was 6.23% (inactive). Turning to `COc1ccc(/C=N/NC(=O)c2c(C)nc3ccccn23)cc1[N+](=O)[O-]`, the inhibition is 0.27% (inactive). As to `COc1ccc(OC)c(/C=N\NC(=O)c2c(C)nc3cc(C)ccn23)c1`, the inhibition was -1.68% (inactive).

Turning to `Cc1ccn2c(C(=O)N/N=C/c3ccc(Cl)cc3)c(C)nc2c1`, the inhibition is 8.94% (inactive).

On to `CN(CC1CCOCC1)C(=O)CC1C(=O)NCCN1Cc1cccc(Oc2ccccc2)c1` (configuration not stated), for which the inhibition was -8.59% (inactive).

For `O=C(CSc1nnc(CNC(=O)c2c(F)cccc2F)o1)NCCc1ccccc1`, the inhibition was 6.85% (inactive). As to `CCN1C(=O)[C@@H]2[C@H](C1=O)[C@@H]1C(=O)Nc3ccccc3C(=O)N1[C@@H]2c1ccc(OC)cc1`, the inhibition is 3.37% (inactive). The figure for `O=C(Nc1ccccc1C(=O)NCCc1ccccc1)c1cnccn1` is 8.13% (inactive); for `N#Cc1cc(-c2ccccc2)cnc1Sc1ccccc1` it is -2.07% (inactive); for `CCN(CC)CCCNC(=O)Cc1c(C(=O)O)n(C)c2ccccc12` it is 7.17% (inactive). The figure for `CCOC(=O)N1CCN(CC(c2ccccc2)c2ccccc2)CC1` is 20.9% (inactive); for `Cc1ccccc1C(OCC(O)CN1CCC(C(N)=O)CC1)c1ccccc1` (configuration not stated) it is 6.34% (inactive); for `CC(=O)c1ccc(N2CCN(CC(O)COC(c3ccccc3)c3ccccc3C)CC2)cc1` (configuration not stated) it is 12.8% (inactive). The result for `CCN1CCN(CC(O)COC(c2ccccc2)c2ccccc2)CC1` (configuration not stated) reads 0.21% (inactive). Consider `c1ccc(C(CN2CCOCC2)c2ccccc2)cc1`, for which the inhibition is 14.5% (inactive). The figure for `OC(COC(c1ccccc1)c1ccccc1)CN1CCCCC1` (configuration not stated) is 6.55% (inactive).

The record behind these values is PubChem BioAssay AID624330 (Southern Research Specialized Biocontainment Screening …, 2012).
